Among the data in PubChem BioAssay (EPA / NIEHS) are outcome and AC50 values, retold here.

“And” between values parts separate entries of the source, which are not always exact repeats. Identical values can stand only once. Inconclusive results are not listed. More than one record can exist for a structure, and the calls need not agree. The source made the active and inactive calls. Rule for the calls, unless noted: active = hit-call score of the fitted dose curve at least 0.9, where 1 is the maximum; inactive = score below 0.9.

Assay [1] in a line: CCTE_Mundy_HCI_Cortical_Synap_Neur_Matur_NeuriteCount: CCTE's Synaptogenesis and Neurite Maturation Assay in rat cortical cells for Neurite Count, Mundy Lab (AID 2284222).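 For outcome: exposure from day 7 to day 12 in vitro with readout at day 12.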 In outline: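 Primary rat cortical cells were plated, treated with AraC at DIV 5, then exposed to chemicals from DIV 7 through DIV 12. After fixation and immunostaining for MAP2 and synaptophysin, imaging quantified neurites, with DMSO as the negative control.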

The nature of assay [2]: CCTE_Mundy_HCI_Cortical_Synap_Neur_Matur_CellBodySpotCount: CCTE's Synaptogenesis and Neurite Maturation Assay in rat cortical cells for Cell Body Spot Count, Mundy Lab (AID 2284223). An outline of the steps:
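Chemicals were applied to AraC-treated rat primary cortical cells at DIV 7 and measured at DIV 12. Fixed cells were labelled for MAP2, synaptophysin and nuclei, and high-content imaging gave cell body synaptophysin spot counts per neuron relative to DMSO.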

Assay [3] can be described thus: CCTE_Mundy_HCI_hNP1_Pro_ResponderAvgInten: CCTE's Proliferation Assay in human neuroprogenitor cells, Mundy Lab (AID 2284224; active = hit-call score of the fitted dose curve at least 0.9, where 1 is the maximum;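 note: human neural progenitor cells hNP1 derived from WA09 embryonic stem cells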). In outline: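 Proliferation read as average intensity of BrdU-positive cells, imaged at 26.25 h post-dosing: chemical exposure started after 40–44 h culture, BrdU during final 4 h, paraformaldehyde fixation. Positive-direction fit relative to DMSO.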

A short description of assay [4]: BSK_BT_PBMCCytotoxicity: PBMC Cytotoxicity Assessment in the BioMAP Diversity Plus: BT Assay (AID 2284225).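 Note: PBMC viability measured by Alamar Blue dye reduction fluorescence.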 The conditions noted are these: primary human B cells with PBMC. An outline of the steps: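 Primary human co-culture of B cells and PBMC, pre-dosed 1 h then activated with SEB and TSST-1. Cytotoxicity is taken from Alamar Blue dye reduction, added for 6 h at the end of a 90 h incubation.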

Read-out in assay [5]: Secreted IgG (sIgG), gene 3500
The experiment in a line: BSK_BT_sIgG: BioMAP Diversity Plus: BT Assay for Secreted IgG (sIgG) Biomarker Activity (AID 2284226). As to conditions: primary human B cells with PBMC. An outline of the steps:
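Human B cell/PBMC co-culture; compound exposure 24 h; sIgG by ELISA; gain-of-signal fit vs DMSO baseline.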

A short description of assay [6]: BSK_BT_Bcell_Proliferation: Viability Assessment in the BioMAP Diversity Plus: BT Assay for B cell Proliferation (AID 2284227). The conditions noted are these: primary human B cells with PBMC. An outline of the steps:
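Read-out is absorbance at 560 nm from sulforhodamine B staining of total protein, reflecting relative cell numbers in a human B cell and PBMC co-culture after 72 h of chemical exposure. Values were referenced to DMSO.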

Read-out in assay [7]: Interleukin 6 (IL6), IL6 (gene 3569)
Briefly: BSK_BT_xIL6: BioMAP Diversity Plus: BT Assay for Interleukin 6 (IL6) Biomarker Activity (AID 2284228). As to conditions: primary human B cells with PBMC. In outline: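 IL-6 secretion measured (Luminex xMAP) in human primary B cell + PBMC co-culture at 24 h of chemical exposure; DMSO served as negative control and activity baseline, with curves fitted for increase.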

Read-out in assay [8]: Interleukin 17A (IL17A), IL17A (gene 3605)
Briefly: BSK_BT_xIL17A: BioMAP Diversity Plus: BT Assay for Interleukin 17A (IL17A) Biomarker Activity (AID 2284229). The conditions noted are these: primary human B cells with PBMC. An outline of the steps:
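Human primary B cells plus PBMC, treated 24 h with chemicals; supernatant IL-17A quantified on Luminex xMAP beads. Gain of signal over DMSO control scored as activity.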

Read-out in assay [9]: Tumor necrosis factor (Homo sapiens) (UniProt P01375)
Briefly: BSK_BT_xTNFa: BioMAP Diversity Plus: BT Assay for Tumor necrosis factor alpha (TNF-alpha) Biomarker Activity (AID 2284230). The conditions noted are these: primary human B cells with PBMC. In outline:
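Human primary co-culture of B cells and peripheral blood mononuclear cells; TNF-alpha in supernatant, 24 h post-dose, Luminex multiplex; DMSO = baseline.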

Read-out in assay [10]: Vascular cell adhesion molecule 1 (VCAM1), VCAM1 (gene 7412)
The experiment in a line: BSK_MyoF_VCAM1: BioMAP Diversity Plus: MyoF Assay for Vascular cell adhesion molecule 1 (VCAM1) Biomarker Activity (AID 2284231). As to conditions: primary human lung fibroblasts. An outline of the steps:
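VCAM-1 levels, lung fibroblasts, ELISA, 24 h exposure, increase scored relative to DMSO.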

Assay [11] can be described thus: UKN2_HCS_IMR90_cell_viability: Viability Assessment in the University of Konstanz (UKN) Leist Lab Neural Crest Cell Migration Assay in human induced IMR90 Pluripotent Stem Cells (UKN2) (AID 2284233).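 Note: cells exposed to compound for 24 h after a 24 h migration phase.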 In outline:
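Viability read as calcein-AM fluorescence by high-content imaging, Hoechst co-stain, 30 min. Human iPSC (IMR90) neural crest cells had migrated 24 h into stopper-defined gaps before 24 h chemical exposure. Fitted bidirectionally relative to DMSO.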

Assay [12] is described as follows: CCTE_Mundy_HCI_Cortical_NOG_BPCount: CCTE's Neurite Outgrowth Assay in rat cortical cells for Branch Point Count, Mundy Lab (AID 2284237). An outline of the steps: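 Measured 50.33 h after dosing, this morphology endpoint uses rat primary cortical cultures labelled for betaIII-tubulin. Branch points are quantified by high-content imaging, with DMSO as negative control and baseline.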

Read-out in assay [13]: Collagen I, COL1A1 (gene 1277)
Briefly: BSK_MyoF_CollagenI: BioMAP Diversity Plus: MyoF Assay for Collagen I Biomarker Activity (AID 2284238). The conditions noted are these: primary human lung fibroblasts. An outline of the steps: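 Measured by ELISA: Collagen I from human lung fibroblasts 24 h after compound addition, analysed for signal gain with DMSO as baseline; overt toxicity read from SRB staining of parallel cultures at the same time.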

Read-out in assay [14]: Collagen III, COL3A1 (gene 1281)
The experiment in a line: BSK_MyoF_CollagenIII: BioMAP Diversity Plus: MyoF Assay for Collagen III Biomarker Activity (AID 2284239). As to conditions: primary human lung fibroblasts. In outline:
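Multiplexed cell assay in lung fibroblasts, harvested at 24 h post-dose. Collagen III detected by ELISA, with positive-direction fitting relative to DMSO vehicle.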

Assay [15] in a line: CCTE_Mundy_HCI_hNP1_Casp3_7: CCTE's Caspase-Glo 3/7 Assay in human neuroprogenitor cells for Apoptosis, Mundy Lab (AID 2284240). An outline of the steps:
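Luminescent caspase-3/7 readout, 26.5 h post-dose, in human neural progenitor cells from WA09 embryonic stem cells. Cells grew 40–44 h at 37 °C, 5% CO2 before chemical addition. Activity analysed as signal increase over DMSO baseline.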

Assay [16] in a line: CCTE_Mundy_HCI_hNP1_CellTiter: CCTE's Cell Titer-Glo 2 Assay in human neuroprogenitor cells for Viability, Mundy Lab (AID 2284241; active = hit-call score of the fitted dose curve at least 0.9, where 1 is the maximum). In outline:
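Viability read as luminescent ATP content (CellTiter-Glo, 30 min room temperature) twenty-four hours after dosing, relative to DMSO. Cells: WA09-derived hNP1 neuroprogenitors on poly-L-ornithine/laminin, plated 40 to 44 hours before chemical.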
On the technique in general: Cellular ATP, detected with luciferase, serves as a proxy for viable cell number.

Assay [17] can be described thus: CCTE_Mundy_HCI_Cortical_Synap_Neur_Matur_NeuronCount: CCTE's Synaptogenesis and Neurite Maturation Assay in rat cortical cells for Neuron Count, Mundy Lab (AID 2284242; active = hit-call score of the fitted dose curve at least 0.9, where 1 is the maximum;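 note: neuron number from Hoechst nuclei and MAP2 staining by high-content imaging; hits reduce neuron count versus DMSO baseline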). An outline of the steps: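 Rat cortical cultures; AraC DIV 5; chemical dosing + media change DIV 7 to DIV 12 (288.33 h readout). Fix, Hoechst, anti-MAP2/anti-synaptophysin immunostain; HCI neuron count vs DMSO baseline.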

Assay [18] can be described thus: CCTE_Mundy_HCI_Cortical_NOG_NeuronCount: CCTE's Neurite Outgrowth Assay in rat cortical cells for Neuron Count, Mundy Lab (AID 2284236; active = hit-call score of the fitted dose curve at least 0.9, where 1 is the maximum;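 note: neurons counted by imaging betaIII-tubulin and Hoechst stained cortical cells; cells exposed to compound for about 48 hours before fixation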). In outline:
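Read-out: neuron number by high-content imaging of betaIII-tubulin (Alexa Fluor-488) and Hoechst-labelled rat primary cortical cells.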

By AC50 is commonly meant the midpoint of the concentration-response curve, whichever way the signal moves.

Chain of Tumor necrosis factor (Homo sapiens) (P01375 whole entry, looked up): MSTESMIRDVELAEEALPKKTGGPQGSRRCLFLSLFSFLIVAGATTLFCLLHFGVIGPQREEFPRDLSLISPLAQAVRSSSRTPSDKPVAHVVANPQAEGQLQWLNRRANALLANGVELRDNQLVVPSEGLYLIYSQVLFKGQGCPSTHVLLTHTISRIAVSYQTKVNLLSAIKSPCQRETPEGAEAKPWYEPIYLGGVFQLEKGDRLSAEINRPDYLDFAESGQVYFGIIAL

Regarding `O=C(O)C(F)(OC(F)(F)C(F)(F)C(F)(F)F)C(F)(F)F` (stereo not given), the compound was called inactive in assay [1], in assay [2], in assay [3], in assay [4], in [5] and in assay [6]. Moreover, the result in assay [7], in [8], in [9], in assay [10], in [11] and in [12] was inactive. The result in assay [13], in assay [14], in assay [15] and in [16] was inactive. Further, the AC50 in assay [4] is 220 nM (active); in [6], 220 nM (active) and 291 nM (active); in assay [9], 6.18 µM (active); in [17], 6.27 µM (active).
Turning to `CCOP(=S)(OCC)SCSCC`, the concentration at half-maximal activity (AC50) in assay [1] is 81.1 µM (active); in assay [2], 77.6 µM (active); in [17], 78.4 µM (active). For the same compound, the compound was called inactive in [1], in [2], in [3], in [11], in assay [18] and in assay [12]. In addition, the compound was classed as inactive in assay [15] and in [16].
On to `OCC(F)(F)OC(F)(F)C(F)(F)OC(F)(F)CO`, for which the result in [4], in [5], in assay [6], in assay [7], in [8] and in assay [9] was inactive. For the same compound, the result in assay [10], in assay [13] and in assay [14] was inactive.
As to `OCC(F)(F)OC(F)(F)C(F)(F)OC(F)(F)C(F)(F)OC(F)(F)CO`, the outcome in assay [4], in assay [6], in [7], in assay [8], in [9] and in assay [10] was inactive. In addition, the result in assay [13] and in assay [14] was inactive. The AC50 was 30 µM (active) in assay [5], 38.4 µM (active) in assay [7] and 41.2 µM (active) in assay [10].
Consider `CCOc1ccc(C(C)(C)COCc2cccc(Oc3ccccc3)c2)cc1`, for which the result in [1], in [2], in assay [3], in assay [12], in assay [15] and in assay [16] was inactive. Further, in assay [17], the AC50 was 15 µM (active).
As to `C=CC(=O)OCC(F)(F)C(F)F`, the compound was classed as inactive in [3], in [14], in assay [15] and in assay [16]. In addition, the AC50 in assay [4] was 30 µM (active) and 23.6 µM (active); in assay [5], 43 µM (active) and 48.8 µM (active); in assay [6], 22.3 µM (active) and 36.2 µM (active); in [7], 34.1 µM (active) and 31.7 µM (active); in [8] it was 30 µM (active) and 31.8 µM (active); in assay [9], 30 µM (active) and 29.8 µM (active). Moreover, the AC50 in assay [10] is 44.1 µM (active) and 32.7 µM (active); in [13], 46.7 µM (active) and 44.9 µM (active); in assay [14], 48.7 µM (active).
`CCOP(=S)(OCC)SCn1nnc2ccccc2c1=O`: the result in assay [4], in [6], in assay [7], in [8], in assay [9] and in assay [10] was inactive. In addition, the result in assay [13] and in assay [14] was inactive. The AC50 in assay [5] was 20 µM (active).
For `OCC(F)(F)OC(F)(F)C(F)(F)OC(F)(F)C(F)(F)OC(F)(F)F`, the AC50 in assay [4] is 30.7 µM (active) and 43.3 µM (active); in [5], 50.4 µM (active) and 44.2 µM (active); in assay [6] it was 22.6 µM (active) and 52.7 µM (active); in [7] it was 46.6 µM (active) and 45.2 µM (active); in [8], 49.2 µM (active); in assay [9] it was 50.4 µM (active) and 30 µM (active). The AC50 is 54.7 µM (active) and 40.5 µM (active) in assay [10]; 39.9 µM (active) and 22.1 µM (active) in assay [13]; 19.7 µM (active) and 23.9 µM (active) in assay [14]. Also, the result in [8] and in assay [15] was inactive.
With `COP(=O)(O)OC`, the outcome in assay [4], in assay [5], in assay [6], in assay [7], in assay [8] and in assay [9] was inactive. Also, the outcome in assay [10], in [13] and in assay [14] was inactive.
